# Results reported in PubChem BioAssay (NCI).
# About 83,000 compounds went through this panel and 20% of them were active in at least one assay; those are over-represented in the sample as a whole.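 Compound tested at a single concentration for 48 hours in 96-well plates; a percent growth value below 10 was scored as active.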 A number with no mark means an inactive call. The source made the active and inactive calls.
# Columns and labels:
# Test in all cases: NCI-60 one-dose screen, 48 h (100 = growth as untreated, 0 = no growth, -100 = all killed)
# [1] = test system: BT-549 breast; details: 10 µM unless noted
# [2] = test system: MDA-MB-435 melanoma; details: 10 µM unless noted
# [3] = test system: SW-620 colon; details: 10 µM unless noted
# [4] = test system: MCF7 breast; details: 10 µM
# [5] = test system: HCT-116 colon; details: 10 µM unless noted
# [6] = test system: HCC-2998 colon; details: 10 µM unless noted
# [7] = test system: KM12 colon; details: 10 µM unless noted
Compound,growth [1],growth [2],growth [3],growth [4],growth [5],growth [6],growth [7]
O=C(N=Nc1c(O)[nH]c2ccccc12)c1oc2ccccc2c1CN1CCN(c2ccccc2)CC1,11.4%,26.3%,0.43% (active),-22.7% (active),-53.1% (active),33.6%,23.1%
COc1cc(/C=C/C(=O)c2c(C)nc3ccccc3c2/C=C/c2ccccc2)cc(OC)c1OC,6.8% (active),3.78% (active),0.233% (active),13.7%,-81.8% (active),6.52% (active),-5.07% (active)
O=C(NCCCN1CCC(N2CCCCC2)CC1)C1=Cc2cc(Br)ccc2OC1,90%,51.3%,56.2%,25.5%,37%,20.4%,12.4%
CCCSC1=NC2C(N(CC)C(=O)N2CC)N1/N=C/C=C/c1ccccc1[N+](=O)[O-] (centres undefined),30.7%,-30.1% (active),37.3%,21.8%,7.28% (active),15%,14.9%
O=C(Cn1cc(COc2ncnc3c2cnn3-c2ccccc2)nn1)Nc1ccccn1,94%,98%,102%,90.4%,98.2%,120%,100%
Cc1ccc(CN2CCC(C(=O)Nc3ccc(-c4cc5ccccc5[nH]4)cc3)CC2)o1,72.5%,58.9%,66%,64.1%,49.9%,79.4%,24.4%
O=C(NC1CCN(Cc2ccccc2)CC1)c1cc2nc(-c3ccc(Cl)s3)cc(C(F)(F)F)n2n1,66%,-82% (active),-6.12% (active),-68.2% (active),28%,84.2%,37.1%
CCN(CCO)CCNc1ccc(C)c2sc3cc(Cl)ccc3c(=O)c12,69.6%,-68.6% (active),-85% (active),-83.1% (active),-66.1% (active),-96.8% (active),7.87% (active)
Nc1ccccc1-c1ccc(-c2ccc(Cl)cc2)c2c1[nH]c1ccccc12,85.4%,91.2%,78.2%,68.7%,52.8%,86.1%,66.6%
NC(CCc1nc2ccccc2c(=O)[nH]1)C(=O)O (centres undefined),97%,100%,102%,105%,105%,107%,112%
O=C1/C(=C/c2cccc(O)c2)COc2ccc(O)cc21,98.1%,60.3%,9.65% (active),14%,10.1%,103%,20.9%
COc1ccc(-c2nc(N3CCN(C(=O)C4CCCCC4)CC3)c3c4c(sc3n2)CCCC4)cc1,61.4%,-54.1% (active),-1.68% (active),-10.8% (active),17%,53.2%,-46.4% (active)
O=C(Nc1ccc(N2CCNCC2)cc1)c1[nH]ncc1Nc1cc(Oc2ccccc2)ncn1,17.5%,35.8%,-65.5% (active),-0.204% (active),-33.6% (active),-18.1% (active),-78% (active)
CCN1C(=O)N(CC)C2Nn3c(s/c(=C\c4ccccc4F)c3=O)=NC21 (centres undefined),44.3%,-19.9% (active),38.4%,33.1%,17.5%,36.1%,28.5%
COC(=O)/C(CCC=C(C)C)=C1\[C@@H](OC(C)=O)C[C@@]2(C)[C@H]1CC(=O)[C@H]1[C@@]3(C)CC[C@H](NCc4ccccc4)[C@@H](C)[C@@H]3CC[C@@]12C,89.7%,91.2%,81.5%,82.2%,73%,66.6%,101%
COC(=O)c1c2c(c(C)[n+]([O-])c1C)C(=O)C=C(NCc1ccc(F)c(F)c1)C2=O,-97.2% (active),-92.2% (active),-43% (active),-65.7% (active),-53.9% (active),-66.5% (active),-14.9% (active)
COC(=O)C1(C)COP(=O)(Nc2ccc(OC)cc2)OC1 (centres undefined),98.4%,105%,108%,99.5%,95.3%,94.1%,103%
COc1ccc(S(=O)(=O)N(Cc2ccc3c(n2)C=CC(C)(C)O3)C2CCC2)cc1OC,-25.2% (active),-34.7% (active),3.81% (active),2.14% (active),-5.68% (active),-1.63% (active),-1.42% (active)

Compound,growth [1],growth [2],growth [3],growth [4],growth [5],growth [6],growth [7]
CCCCCCn1c(=N)n(CC(O)COc2cccc(C)c2)c2ccccc21 (centres undefined),36.6%,-77.3% (active),-65.9% (active),-51.6% (active),-33.8% (active),-87.1% (active),-43.8% (active)
CCc1ccc(CNCC(O)c2ccccc2)cc1 (centres undefined),90.1%,69.9%,89.6%,29.8%,47.8%,38.5%,72.5%
CCOC(=O)c1cc2c(n1Cc1ccccc1)-c1oncc1CCC2,101%,-7.87% (active),43%,45.8%,64.7%,87.5%,56.1%
Cc1cc(Nc2ccc(OCc3ccccc3)cc2)nc2cc(O)ccc12,69.7%,65.6%,11%,39.3%,30.6%,-34% (active),45.6%
COc1cc(/C=C2\CCC/C(=C\c3cc(CN4CCCCC4)c(O)c(OC)c3)C2=O)cc(CN2CCCCC2)c1O,103%,76.8%,71.4%,52.5%,60.1%,103%,73.7%
COc1cc(C2CC(c3ccc(Nc4nc(NCCO)nc(N5CCOCC5)n4)cc3)=NN2c2cc(Cl)cc(Cl)c2)cc(OC)c1OC (centres undefined),75.3%,49.6%,81.6%,15.3%,33.1%,63.4%,37.6%
COC(=O)/C(CCC=C(C)C)=C1\[C@@H](OC(C)=O)C[C@@]2(C)[C@H]1C[C@@H](O)[C@H]1[C@@]3(C)CC[C@H](NCCCNCCCCNCCCN)[C@@H](C)[C@@H]3CC[C@@]12C,80.4%,8.03% (active),55.8%,95.6%,47.1%,52.1%,21.7%
COc1cccc2c1C=C1CCCCC3=Cc4c(OC)cccc4OC13O2,64%,-15.8% (active),27.2%,26.5%,22.1%,71.1%,32.3%
C=C(C)CCC(C)N1CCC(N2CCC(C(=O)NCCc3ccccc3)CC2)CC1 (centres undefined),64.5%,-18.5% (active),45.2%,9.23% (active),17.6%,131%,24.8%
CC(=O)c1ccc(Cc2ccc(C(C)=O)s2)s1,110%,107%,103%,85.1%,103%,104%,95.2%
COc1ccc(/C=c2\sc3n(c2=O)NC2C(N=3)N(C)C(=O)N2C)cc1 (centres undefined),111%,89.6%,105%,94.5%,100%,108%,95.2%
CN=c1ccc2nc3ccc(N)cc3sc-2c1,52.4%,,10.8%,-12.7% (active),6.01% (active),49.8%,27.9%
CC(C)CCOc1ccc(-c2n[nH]c(C(F)(F)F)c2-c2cncc(C#N)c2)c(O)c1,6.56% (active),,14.3%,2.95% (active),2.41% (active),16.2%,7.94% (active)
NC1C(N)C(N)C1N (centres undefined),107%,122%,106%,,103%,99.9%,119%
O=C(/C=C/c1ccc(F)cc1)c1ccc(Nc2nc(NCCO)nc(Nc3ccc(Cl)cc3)n2)cc1,72%,,46.3%,4.3% (active),8.67% (active),29.9%,25.5%
C1CCN(c2nc(N3CCCCC3)nc(N3CCOCC3)n2)CC1,109%,101%,103%,,105%,90.7%,106%
COc1nc2c(c(=O)n1C)N=C1c3ccccc3C(=O)C1C(c1ccccc1)N2 (centres undefined),81.1%,,88.4%,88.2%,89.9%,106%,79.3%
